# Measurements taken from PubChem BioAssay (NCI).
# The panel holds about 83,000 compounds, 20% with a hit somewhere; the sample as a whole holds those more often.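 Results are percent growth after 48 hours of single-concentration exposure. 100 means growth as in untreated cells, lower positive values show inhibition; negative values down to -100 show cell death.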 Values without a mark were called inactive. Activity calls are given as the source filed them. How the source made its calls: active means growth percent below 10; inactive means the rest.
# Test system: KM12 colon
# Experiment: NCI-60 one-dose screen, 48 h (100 = growth as untreated, 0 = no growth, -100 = all killed)
# Conditions: 10 µM unless noted
row,Compound,growth
1,Cc1cccc2c3c(sc12)C(c1ccc(F)cc1)C(C#N)=C(N)O3 (centres undefined),2.86% (active)
2,CCc1cccc2c3c(sc12)C(c1ccc(Cl)cc1)C(C#N)=C(N)O3 (centres undefined),18.5%
3,CCOC(=O)c1sc2ncc(-c3ccc(OC)cc3)n2c1C,101%
4,Cc1c(C(=O)NCCCc2ccccc2)sc2ncc(-c3ccc(Br)cc3)n12,100%
5,COc1ccc(NC2=C(Br)C(=O)C(C)=C(C)C2=O)cc1,94.8%
6,O=S(=O)(Nc1ccc(-c2nc(-c3cccc(OCCN4CCOCC4)c3)c(-c3ccnc(Br)c3)[nH]2)cc1)c1ccccc1,8.86% (active)
7,Cc1ccc2c(n1)C(=O)C(Cl)=C(Nc1ccccc1C(C)C)C2=O,88%
8,COc1cccc(-c2nc(-c3ccc(NC(=O)C(C)C)cc3)[nH]c2-c2ccnc(Br)c2)c1,36.4%
9,COc1ccc(-c2cc(-c3ccc(Cl)cc3)c(C#N)c(=O)n2CCCCCC(=O)Nc2ccccc2N)cc1,40.4%
10,CCOC(=O)Nc1ccc(-c2nc(-c3cccc(OC)c3)c(-c3ccnc(Br)c3)[nH]2)cc1,24.7%
11,CCn1cnc2c1c(=O)[nH]c(=O)n2CC1CCC(CNS(=O)(=O)c2ccc(OC3CCOCC3)c(F)c2)CC1 (centres undefined),59.9%
12,Cc1ccc(NC2=C(Cl)C(=O)c3nc(C)ccc3C2=O)cc1,36.6%
13,CCc1cccc2c3c(sc12)C(c1ccc(F)cc1)C(C#N)=C(N)O3 (centres undefined),25.1%
14,CCc1cccc2c1S/C(=C/c1ccc(OC)cc1)C2=O,28.6%
